Here are results for 36 compounds from PubChem BioAssay.

Each structure is given as a SMILES string.

Chain of Streptavidin (Streptomyces avidinii) (P22629 whole entry, looked up): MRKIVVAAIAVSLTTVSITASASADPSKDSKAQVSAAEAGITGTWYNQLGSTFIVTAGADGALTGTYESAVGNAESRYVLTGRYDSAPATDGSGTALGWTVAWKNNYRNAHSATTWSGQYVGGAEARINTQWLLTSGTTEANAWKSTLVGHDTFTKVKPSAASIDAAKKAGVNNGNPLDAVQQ

The experiment concerns the target Streptavidin (Streptomyces avidinii) (UniProt P22629). Description: streptavidin binders on small-molecule microarray, primary screen, artefact control for SMM compound annotation, biophysical, 635/667 nm fluorescence (AID 1147).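 Note: signal reflects streptavidin binding to arrayed compounds as a control protein.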 The conditions noted are these: streptavidin binding, higher = more signal.
Compound `C[N+](C)(C)CCCCNC(=O)[C@H]1C[C@H]2C(=O)N3CCC[C@H]3C(=O)N2[C@H]1c1ccc(O)cc1` gave a composite z-score of 0.319.
As for `O=S(=O)(NCCCO)c1ccc(Br)cc1`, the composite z-score worked out at 0.587.
For `Cc1ccc(S(=O)(=O)N2CC(C(=O)O)=CCC2c2ccccc2)cc1` (stereo unspecified), the composite z-score is -0.134.
Next, `C=CCOC(=O)[C@H]1[C@@H]2C(=O)O[C@@H](c3ccccc3)[C@@H](c3ccccc3)N2[C@@H](c2ccc(OCCOC(=O)[C@@H]3C[C@@H]4C(=O)NCC(=O)N4[C@@H]3c3ccc(O)cc3)cc2)[C@]12C(=O)Nc1ccc(I)cc12`: 0.205; `CC(=O)NCCCC[C@@H]1NC(=O)[C@@H]2C[C@H](C(=O)NCCCCCC[N+](C)(C)C)[C@H](c3cccc(OCCO)c3)N2C1=O`: -0.206; `C/C=C/[C@H](CCn1cc([C@H](O)c2ccccc2)nn1)[Si](C)(C)c1ccc(OC)cc1`: -0.832.
Turning to `CCCNC(=O)[C@@]1(C)c2ccccc2C(=O)N(Cc2cc(C(F)(F)F)cc(C(F)(F)F)c2)[C@H]1c1ccc(CO)cc1`, the composite z-score was -0.974.
`C=C(CCCC)/C(=C/C[C@H](OC(C)=O)c1ccc(CO)o1)c1cc(C(=O)OC)ccc1OC` came in with a composite z-score of 0.772.
Under `C=CCCN(CC#C[C@H]1Oc2ccccc2S(=O)(=O)N2CCC[C@@H]12)S(=O)(=O)c1ccc(C)cc1` stands -0.198; under `CN1C(=O)C2C=CC(C(O)C(c3ccccc3)c3ccccc3)N(Nc3ccccc3)C2C1=O` (stereo unspecified), 1.49.
Under `O=C1OCCC/C=C\[C@H]2OC34C=CCN(CCN5CCOCC5)C(=O)[C@H]3N(CCO)C(=O)[C@@H]4C12` (stereo partly specified) stands -0.671; under `COCCOC(=O)N1C(=O)[C@@]2(c3cc(C#CC4(O)CCCCCC4)ccc31)[C@H](c1ccc(O)cc1)N1[C@H](c3ccccc3)[C@H](c3ccccc3)OC(=O)[C@H]1[C@@H]2C(=O)N1CCc2cc(OC)c(OC)cc2C1`, -1.33; under `COCCn1c(C(=O)N2CCCC2)cc2c1C[C@H]1CN(C(=O)c3ccccc3)[C@@](Cc3ccc(OC)cc3)(C(=O)OC)[C@@H]21`, 2.01.
Regarding `Cc1cc(C)c(C(O)C2C=CC3C(=O)NC(=O)C3N2Nc2ccccn2)c(C)c1` (stereo unspecified), the composite z-score is 0.545.
Next, `CC(c1ccccc1)C(O)C1C=CC2C(=O)N(Cc3ccccc3)C(=O)C2N1n1cnnc1` (stereo unspecified): 0.705.
Under `O=C(NCC(O)CO)[C@@]1(Cc2ccccc2)N=C(c2ccc(OCCCO)cc2)O[C@H]1c1ccccc1` (stereo partly specified) stands 0.993; under `CC(c1ccccc1)C(O)C1C=CC2C(=O)N(c3ccccc3)C(=O)C2N1Nc1ccccc1F` (stereo unspecified), 0.527; under `C=CC[C@@]1(C(=O)NCc2ccccc2)N=C(c2ccc(OCCCO)cc2)O[C@@H]1c1ccccc1CN=[N+]=[N-]`, 0.579.
The compound `C=CCN1C(=O)[C@]2(Cc3ccccc31)N=C(c1ccc(OCCCO)cc1)O[C@@H]2c1ccccc1` came in with a composite z-score of 0.586.
Take `CCCCC(=O)N(Cc1ccccc1F)[C@@H]1CC(C(=O)NCCO)=C[C@H](Oc2c(I)cc(CO)cc2OC)[C@H]1O`: the composite z-score was -0.291.
Next, `Cc1c(NC(=O)/C(C#N)=C/C=C/c2ccccc2)c(=O)n(-c2ccccc2)n1C`: 0.783.
The compound `CC(C)(C)OC(=O)CC[C@]1(C(=O)NCC(O)CO)N=C(c2ccc(OCCCO)cc2)O[C@H]1c1ccccc1CN=[N+]=[N-]` (stereo partly specified) displayed a composite z-score of 1.63.
Under `CCCC[C@@H]1C[C@H]1[C@@H](NC(=O)c1ccco1)c1ccccc1` stands -1.27.
Under `NC(=O)NCC#Cc1ccc2c(c1)[C@]1(C(=O)N2)[C@H](c2ccccc2OCCO)N2[C@H](c3ccccc3)[C@H](c3ccccc3)OC(=O)[C@H]2[C@@H]1C(=O)N1CCCCCCC1` stands 2.48; under `C=C(COC)C(=O)CC[C@H](OC(=O)c1cccnc1)c1ccccc1OCCO`, 0.279.
Under `C=C(C(=O)CC[C@@H](OC(=O)c1cccnc1)c1ccc(CO)o1)C(C)C` stands 0.156; under `O=C1O[C@H](c2ccccc2)[C@H](c2ccccc2)N2[C@H]1[C@@H](C(=O)Nc1nc3ccccc3s1)[C@]1(C(=O)Nc3ccc(C#CC4=CCCCC4)cc31)[C@H]2c1ccc(OCCO)cc1`, 1.73; under `COCCOC(=O)N1C(=O)[C@@]2(c3cc(C#Cc4ccc(OC)cc4)ccc31)[C@H](C(N)=O)[C@H]1C(=O)O[C@H](c3ccccc3)[C@H](c3ccccc3)N1[C@@H]2c1ccc(O)cc1`, -1.23.
Compound `CN1C(=O)C2C(C1=O)C1C=C(c3ccc(CO)cc3)C2C(C2CC2)N1Cc1sc2ccccc2c1Cl` (stereo unspecified) showed a composite z-score of 2.1.
Under `CC1CC/C=C\[C@H]2OC34C=CCN(Cn5nnc6ccccc65)C(=O)[C@H]3N(CCCO)C(=O)[C@@H]4C2C(=O)O1` (stereo partly specified) stands -0.958; under `O=P(NCC1(CC2(c3ccccc3)CO2)CC1)(c1ccccc1)c1ccccc1` (stereo unspecified), -0.767.
`CCOC(=O)C1=CC[C@@H](c2ccccc2)N(S(=O)(=O)c2ccc(C)cc2)[C@H]1c1ccc(C#N)cc1` came in with a composite z-score of 1.31.
Take `COc1cc(NN2C(C(O)c3ccccc3)C=CC3C(=O)N(c4ccccc4)C(=O)C32)cc(OC)c1OC` (stereo unspecified): the composite z-score was determined as 0.148.
Next, `Cn1c2c(c3ccccc31)C(=O)C1NC2C=CC1(C)C(=O)OCc1ccccc1` (stereo unspecified): 0.298.
Next, `Cc1ccc(S[C@]2(C(=O)NCCN3CCOCC3)CC(=O)N(C3CCCCC3)[C@@H]2c2ccc(CO)cc2)cc1`: 0.893; `COCCOC(=O)N1C(=O)[C@@]2(c3cc(C#CC4=CCCCC4)ccc31)[C@H](c1ccc(OCCO)cc1)N1[C@H](c3ccccc3)[C@H](c3ccccc3)OC(=O)[C@H]1[C@@H]2C(=O)Nc1nc2ccccc2s1`: 1.27.
